Here are results for twelve compounds from PubChem BioAssay (Tox21).

SMILES strings stand for the structures. Inconclusive results are not listed. A number with no mark means an inactive call. Active and inactive are the calls of the source. Unless noted, calls follow the shape of the dose curve; as a rule, active = well fitted curve in the direction sought with a large enough effect in the repeat runs; inconclusive = weak or mixed curves; inactive = no such curve, though single readings can be large; an effect the other way counts as inactive or inconclusive.

Test [1] can be described thus: qHTS assay to identify small molecule agonists of the peroxisome proliferator-activated receptor delta (PPARd) signaling pathway - cell viability counter screen (AID 743211). Also: nearly all actives have a fitted effect of over 55% in size. Also: potency is read from the fitted curve at half-maximal effect. The essentials:
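Tox21 library compounds, delivered in DMSO, were incubated 17 h with PPARd-bla HEK293H cells; cytotoxicity was taken from CellTiter-Glo luminescence read 30 min after reagent addition.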
A general note: qHTS replaces the single test concentration by a dilution series.

The target of test [2] is Peroxisome proliferator-activated receptor delta (Homo sapiens) (UniProt Q03181). The test is described as follows: qHTS assay to identify small molecule agonists of the peroxisome proliferator-activated receptor delta (PPARd) signaling pathway (AID 743212; calls by dose curve). The essentials:
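A PPARd-bla HEK293H line with beta-lactamase under an Upstream Activator Sequence is treated with compounds at 37 C. Substrate loading for 2 h at room temperature precedes the fluorescence measurement.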

Test [3] in a line: qHTS assay to identify small molecule antagonists of the peroxisome proliferator-activated receptor delta (PPARd) signaling pathway - cell viability counter screen (AID 743213). Also: nearly all actives have a fitted effect of over 50% in size. The essentials: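 PPARd-bla HEK293H cells (3000/well) got compound plus 300 nM L165041 agonist for 17 h at 37 C. Viability in the same wells came from CellTiter-Glo luminescence after 30 min at room temperature.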

The target of test [4] is Peroxisome proliferator-activated receptor delta (Homo sapiens) (UniProt Q03181). Put plainly: qHTS assay to identify small molecule antagonists of the peroxisome proliferator-activated receptor delta (PPARd) signaling pathway (AID 743215; active = well fitted inhibition curve with a large enough effect in the signal ratio in the repeat runs, not every such curve was filed as active; the % refers to the signal ratio;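 also: cells stimulated with agonist L165041 at 300 nM final during compound exposure; series mostly up to about 62 µM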). A digest of the protocol:
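Read-out is beta-lactamase FRET fluorescence, measured 2 h after substrate addition at room temperature. Beforehand, UAS-bla HEK293H cells carrying the PPARd reporter were exposed to compounds with L165041 at 300 nM final for 17 h at 37 C.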

The target in test [5] is Bile acid receptor (Homo sapiens) (UniProt Q96RI1). The test is described as follows: qHTS assay to identify small molecule antagonists of the farnesoid-X-receptor (FXR) signaling pathway (AID 743217; active = well fitted inhibition curve with a large enough effect in the signal ratio in the repeat runs, not every such curve was filed as active; the % refers to the signal ratio). A digest of the protocol:
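HEK 293T FXR-UAS-bla, 5000 cells/well; compound + CDCA 50 uM final; 16 h, 37 °C; B/G FRET substrate 2 h RT; fluorescence.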

Test [6] in a line: qHTS assay to identify small molecule agonists of the farnesoid-X-receptor (FXR) signaling pathway - cell viability counter screen (AID 743218). Also: nearly all actives have a fitted effect of over 45% in size. The essentials: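 HEK 293T FXR-bla cells; 5 h pre-incubation, 16 h compound exposure at 37 C; LiveBLAzer substrate 2 h RT, then CellTiter-Glo 30 min RT, luminescence.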
For test [7], the target named is Bile acid receptor (Homo sapiens) (UniProt Q96RI1). Put plainly: qHTS assay to identify small molecule agonists of the farnesoid-X-receptor (FXR) signaling pathway (AID 743220; active = well fitted activation curve with a large enough effect in the signal ratio in the repeat runs, not every such curve was filed as active; the % refers to the signal ratio). The essentials:
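Beta-lactamase reporter under UAS control in GeneBLAzer FXR HEK 293T cells (5000/well) measured with LiveBLAzer FRET substrate after 2 h at room temperature. Compound exposure lasted 16 h at 37C.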

Test [8] can be described thus: qHTS assay to identify small molecule antagonists of the farnesoid-X-receptor (FXR) signaling pathway - cell viability counter screen (AID 743221; active = well fitted cell-killing curve with a large enough effect in the repeat runs, not every such curve was filed as active; also: nearly all actives have a fitted effect of over 50% in size). A digest of the protocol: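 Cytotoxicity is taken from ATP luminescence (CellTiter-Glo, 30 min, room temperature) in FXR-bla HEK 293T cells previously incubated 16 h at 37 C with compound and chenodeoxycholic acid at 50 uM final.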

Test [9] has as its target Vitamin D3 receptor (Homo sapiens) (UniProt P11473). Put plainly: qHTS assay to identify small molecule agonists of the vitamin D receptor (VDR) signaling pathway (AID 743222; calls by dose curve). A digest of the protocol:
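VDR-bla cells, 2,000/well; 4 h preincubation 37C; cpd (DMSO) 16 h; LiveBLAzer B/G substrate 2 h RT; fluorescence intensity read.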

A short description of test [10]: qHTS assay to identify small molecule antagonists of the vitamin D receptor (VDR) signaling pathway - cell viability counter screen (AID 743225). Also: nearly all actives have a fitted effect of over 50% in size. The essentials:
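Same-well multiplex: following 16 h treatment of HEK 293T cells carrying a UAS-driven beta-lactamase reporter with compound and agonist (3 nM final), and a 2 h FRET substrate step, CellTiter-Glo was added and luminescence read after 30 min.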

Test [11] in a line: qHTS assay to identify small molecule agonists of the NFkB signaling pathway - cell viability counter screen (AID 1159515; calls by dose curve; also: series mostly up to about 61 µM; nearly all actives have a fitted effect of over 55% in size). A digest of the protocol: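 Luminescence from CellTiter-Glo (30 min, room temperature) gives viability, measured in the same wells as the beta-lactamase reporter read. Cells were NFkB-bla ME-180, 2,000 per well, treated 5 hr with compounds.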
Test [12] can be described thus: qHTS assay to identify small molecule agonists of the endoplasmic reticulum stress response signaling pathway (AID 1159516; active = well fitted activation curve with a large enough effect in the signal ratio in the repeat runs, not every such curve was filed as active; the % refers to the signal ratio). The essentials: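 Read-out is beta-lactamase cleavage of a FRET substrate (405 nm excitation; 460 and 530 nm emissions) in ESRE-bla HeLa cells after a 5 hr compound exposure at 37 C. Substrate incubation ran 2 hr at room temperature.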
Test [13] is described as follows: qHTS assay to identify small molecule agonists of the endoplasmic reticulum stress response signaling pathway - cell viability counter screen (AID 1159517; calls by dose curve;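 also: HeLa cells carrying an ER stress response element beta-lactamase reporter; series mostly up to about 61 µM; nearly all actives have a fitted effect of over 50% in size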). A digest of the protocol: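 CellTiter-Glo was added to wells already read for beta-lactamase FRET, and luminescence was recorded 30 min later. Cells: ESRE-bla HeLa, 1,500 per well, compound exposure 5 hr at 37 C.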

Test [14] can be described thus: qHTS assay to identify small molecule antagonists of the retinoid-related orphan receptor gamma (ROR-gamma) signaling pathway - cell viability counter screen (AID 1159520). Also: nearly all actives have a fitted effect of over 50% in size. A digest of the protocol: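 Tet-on ROR gamma CHO cells (1,000/well) were plated 4 hr, given compounds in DMSO for 2 hr at 37 C, then induced with 1 uM final doxycycline for 16 hr. Viability was read as ATP by CellTiter-Glo luminescence after 30 min.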

The target in test [15] is Nuclear receptor ROR-gamma (Homo sapiens) (UniProt P51449). The test is described as follows: qHTS assay to identify small molecule antagonists of the retinoid-related orphan receptor gamma (ROR-gamma) signaling pathway (AID 1159521; also: nearly all actives have a fitted effect of over 50% in size; also: potency is read from the fitted curve at half-maximal effect). The essentials: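 Inducible-expression reporter assay: doxycycline (1 uM final) switched on RORγ in CHO cells bearing a ROR response element-luciferase construct, with test compounds present from 2 h beforehand. Decreased luminescence after 16 h defined antagonist activity.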

Test [16] can be described thus: qHTS assay to identify small molecule agonists of the AP-1 signaling pathway - cell viability counter screen (AID 1159525; calls by dose curve; also: nearly all actives have a fitted effect of over 55% in size). The essentials:
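ME-180 AP-1-bla, 2500 cells/well, Opti-MEM + 0.5% dialyzed FBS; overnight 37 °C; cpd 15-pt titration, 5 h 37 °C; CellTiter-Glo 30 min RT; luminescence read; normalised to TOAB and DMSO controls.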

Test [17] has as its target Vitamin D3 receptor (Homo sapiens) (UniProt P11473). The test is described as follows: qHTS assay to identify small molecule antagonists of the vitamin D receptor (VDR) signaling pathway (AID 743223; active = well fitted inhibition curve with a large enough effect in the signal ratio in the repeat runs, not every such curve was filed as active; the % refers to the signal ratio). The essentials:
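Quantitative HTS in VDR-bla reporter cells stimulated with 1alpha,25-dihydroxyvitamin D3, 3 nM final. Compound exposure 16 h, 37C, 5% CO2. Read-out: beta-lactamase FRET substrate fluorescence, 2 h RT.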

Test [18] can be described thus: qHTS assay to identify small molecule agonists of the vitamin D receptor (VDR) signaling pathway - cell viability counter screen (AID 743224). The essentials:
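Luminescence from CellTiter-Glo, read after 30 min at room temperature, reports viability of VDR-bla cells treated with compounds for 16 h at 37C in the wells used for the beta-lactamase FRET read.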

Test [19] can be described thus: qHTS assay to identify small molecule agonists of the AP-1 signaling pathway (AID 1159526; calls by dose curve).
Test [20] concerns the target Retinoic acid receptor RXR-alpha (Homo sapiens) (UniProt P19793). The test is described as follows: qHTS assay to identify small molecule agonists of the RXR signaling pathway (AID 1159527; calls by dose curve; also: nearly all actives have a fitted effect of over 35% in size). The essentials: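 Compounds in DMSO were added to RXR-alpha-UAS-bla HEK 293T cells kept in 2% charcoal-stripped serum, and incubated 16 hr at 37 C with 5% CO2. Reporter signal came from a 2 hr B/G FRET substrate step.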

Vitamin D3 receptor (Homo sapiens), sequence (P11473 whole entry, looked up): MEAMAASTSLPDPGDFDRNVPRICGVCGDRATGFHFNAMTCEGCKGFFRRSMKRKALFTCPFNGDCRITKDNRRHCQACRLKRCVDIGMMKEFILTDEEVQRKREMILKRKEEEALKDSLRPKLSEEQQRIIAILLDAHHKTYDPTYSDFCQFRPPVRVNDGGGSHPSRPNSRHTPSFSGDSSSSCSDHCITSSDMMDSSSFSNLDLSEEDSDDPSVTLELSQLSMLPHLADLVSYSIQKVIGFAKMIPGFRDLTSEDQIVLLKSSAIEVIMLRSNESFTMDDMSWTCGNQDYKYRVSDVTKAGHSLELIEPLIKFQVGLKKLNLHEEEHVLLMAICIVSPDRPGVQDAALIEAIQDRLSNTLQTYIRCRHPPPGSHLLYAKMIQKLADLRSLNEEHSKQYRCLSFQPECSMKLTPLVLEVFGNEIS
Peroxisome proliferator-activated receptor delta (Homo sapiens), sequence (Q03181 whole entry, looked up): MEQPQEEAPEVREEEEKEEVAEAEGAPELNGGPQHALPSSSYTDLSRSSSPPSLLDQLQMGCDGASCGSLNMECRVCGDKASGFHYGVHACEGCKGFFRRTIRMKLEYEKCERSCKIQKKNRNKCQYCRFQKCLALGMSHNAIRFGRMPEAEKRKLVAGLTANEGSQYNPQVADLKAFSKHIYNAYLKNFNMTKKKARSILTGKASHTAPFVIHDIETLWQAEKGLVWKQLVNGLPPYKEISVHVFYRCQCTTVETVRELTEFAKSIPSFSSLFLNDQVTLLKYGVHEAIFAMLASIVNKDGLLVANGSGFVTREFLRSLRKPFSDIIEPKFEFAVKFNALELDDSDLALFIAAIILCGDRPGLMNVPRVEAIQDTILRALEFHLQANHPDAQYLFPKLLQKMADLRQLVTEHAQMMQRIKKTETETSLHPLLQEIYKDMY
Bile acid receptor (Homo sapiens), sequence (Q96RI1 whole entry, looked up): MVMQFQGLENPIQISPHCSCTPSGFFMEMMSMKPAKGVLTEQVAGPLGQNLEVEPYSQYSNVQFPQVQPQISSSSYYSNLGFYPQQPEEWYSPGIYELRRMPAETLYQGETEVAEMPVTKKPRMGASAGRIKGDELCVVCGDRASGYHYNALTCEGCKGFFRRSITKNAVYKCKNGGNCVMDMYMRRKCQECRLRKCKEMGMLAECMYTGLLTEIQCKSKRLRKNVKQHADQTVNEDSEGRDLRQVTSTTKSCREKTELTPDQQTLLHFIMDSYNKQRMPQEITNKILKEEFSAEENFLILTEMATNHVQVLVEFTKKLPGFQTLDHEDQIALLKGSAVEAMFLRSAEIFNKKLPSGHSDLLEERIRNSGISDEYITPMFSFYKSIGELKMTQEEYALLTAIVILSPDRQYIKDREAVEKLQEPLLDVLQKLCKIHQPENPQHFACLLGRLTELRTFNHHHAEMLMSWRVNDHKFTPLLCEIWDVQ
Retinoic acid receptor RXR-alpha (Homo sapiens), sequence (P19793 whole entry, looked up): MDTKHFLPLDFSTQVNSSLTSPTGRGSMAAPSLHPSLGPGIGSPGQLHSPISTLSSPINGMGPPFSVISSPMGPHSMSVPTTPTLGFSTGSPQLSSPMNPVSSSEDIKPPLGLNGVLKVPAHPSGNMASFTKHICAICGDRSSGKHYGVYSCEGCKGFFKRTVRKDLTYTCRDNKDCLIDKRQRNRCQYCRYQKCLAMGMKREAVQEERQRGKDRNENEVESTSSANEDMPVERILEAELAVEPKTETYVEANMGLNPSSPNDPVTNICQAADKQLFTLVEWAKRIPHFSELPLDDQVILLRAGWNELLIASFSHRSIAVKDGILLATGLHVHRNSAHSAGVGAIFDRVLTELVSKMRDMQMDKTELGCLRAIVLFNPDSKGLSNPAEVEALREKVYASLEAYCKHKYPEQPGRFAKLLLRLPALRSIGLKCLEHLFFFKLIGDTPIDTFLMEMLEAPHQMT

For the compound `CC(C)c1cccc(C(C)C)c1NC(=O)NS(=O)(=O)c1cc(C(C)(C)O)co1`, the Potency entry in [1], in test [3], in test [6], in test [8], in test [10] and in test [11] was “inactive” each time. Moreover, the Potency entry in test [12], in test [14], in test [15] and in [16] was “inactive” throughout. The compound was classed as inactive in test [2], in test [4], in [5], in test [7], in test [9] and in test [13].
As for `CCCCC(CC)COCCCN` (configuration not stated), the Potency entry in [1], in test [3], in test [8], in test [10], in test [11] and in test [12] was “inactive” throughout. Moreover, the Potency entry in test [14], in test [15] and in test [16] was “inactive” each time. The call in [2], in [4], in test [5] and in test [13] was inactive.
For the compound `CN(C)CC/C=C1\c2ccccc2COc2ccccc21`, the Potency in test [1] was 26.6 µM (active). The compound was called inactive in [5], in test [7], in test [9] and in test [13]. Besides, the Potency result in test [8], in test [17], in [18], in [10], in test [11] and in test [12] was “inactive” throughout. The Potency result in [14], in [15] and in test [16] was “inactive” each time.
`CCCCOC(=O)c1ccccc1C(=O)OCC(CC)CCCC` (configuration not stated): the Potency entry in [1], in test [3], in test [6], in [8], in [18] and in test [10] was “inactive” each time. Moreover, the Potency entry in test [11], in test [12], in test [14], in test [15] and in test [16] was “inactive” throughout. In addition, the compound was called inactive in [2], in [7], in test [9] and in test [13].
Take `CC[C@H](C)[C@H](N)C(=O)O`: the Potency result in test [1], in test [3], in test [6], in test [8], in test [17] and in test [18] was “inactive” throughout. For the same compound, the Potency entry in test [10], in test [11], in [12], in [14], in test [15] and in test [19] was “inactive” throughout. For the same compound, the Potency entry in test [20] is “inactive”. The compound was called inactive in test [9] and in test [13].
For the compound `O=C(O)Cn1c(C(=O)Nc2nc(-c3ccccc3Cl)cs2)cc2ccccc21`, the Potency result in [1], in test [3], in test [6], in test [8], in test [17] and in [18] was “inactive” throughout. For the same compound, the Potency result in [11], in [12], in test [14], in test [15] and in test [16] was “inactive” throughout. Also, the compound was classed as inactive in test [5], in test [7] and in test [13].
`O=[N+]([O-])c1cc[n+]([O-])cc1`: the Potency result in test [1], in test [3], in [6], in test [8], in test [10] and in [11] was “inactive” throughout. Moreover, the Potency result in test [12], in test [14] and in [16] was “inactive” throughout. In addition, the outcome in test [5], in test [7], in test [9] and in test [13] was inactive. Also, the Potency in [15] is 9.69 µM (active).
Turning to `N#CCc1cccc(C(F)(F)F)c1`, the Potency entry in test [1], in test [3], in [6], in [8], in test [18] and in [10] was “inactive” throughout. Moreover, the Potency entry in test [11], in [12], in test [14], in test [15] and in test [16] was “inactive” throughout. The outcome in [2], in [5], in [7] and in test [13] was inactive.
In the case of `C=CC(C)(CCC=C(C)C)OC(=O)c1ccccc1` (configuration not stated), the Potency entry in test [1], in test [3], in test [6], in test [8], in test [11] and in test [12] was “inactive” each time. For the same compound, the Potency entry in test [14], in test [15] and in [16] was “inactive” each time. Besides, the compound was classed as inactive in [5], in [7] and in test [13].
Turning to `O=C(/C=C/c1ccc(O)c(O)c1)O[C@@H]1C[C@](O)(C(=O)O)C[C@@H](O)[C@H]1O`, the Potency entry in [1], in test [3], in test [8], in test [11], in test [12] and in test [14] was “inactive” each time. The Potency result in test [15], in [16] and in test [20] was “inactive” in each case. Further, the result in [2] and in test [13] was inactive.
`Oc1ccc(Sc2ccc(O)cc2)cc1`: the Potency result in [1], in test [3], in [6], in test [8], in test [18] and in test [11] was “inactive” throughout. Also, the Potency entry in [12], in test [14], in test [15], in test [19] and in test [20] was “inactive” each time. Also, the compound was classed as inactive in test [2], in [4], in test [7], in test [9] and in test [13].
As for `CCCCCOC(=O)c1ccc(O)cc1`, the result in test [2], in test [4], in test [7], in test [9] and in [13] was inactive. Moreover, the Potency entry in [3], in [11], in test [12], in [14], in [15] and in test [16] was “inactive” throughout. Besides, the Potency result in test [20] was “inactive”.
